Compound activity as filed in PubChem.
ClpP mod: qHTS Assay for Activators of ClpP; ATP-dependent Clp protease proteolytic subunit (Bacillus subtilis (strain 168)), P80244; purified B. subtilis ClpP, FRET peptide cleavage, 20 min; Potency, µM (highest dose often 57.5 µM); hit rate 1.9% among 340,000; AID 651965, 2013; active means well fitted falling curve with a large enough effect; inconclusive means small, poorly fitted or top-dose-only effect; inactive means no such curve, though single readings can be large or run the other way; further: the source files actives as falling curves though it sought activators and does not explain the sign; nearly all actives have a fitted effect of over 65% in size
Target sequence (P80244 whole entry, looked up): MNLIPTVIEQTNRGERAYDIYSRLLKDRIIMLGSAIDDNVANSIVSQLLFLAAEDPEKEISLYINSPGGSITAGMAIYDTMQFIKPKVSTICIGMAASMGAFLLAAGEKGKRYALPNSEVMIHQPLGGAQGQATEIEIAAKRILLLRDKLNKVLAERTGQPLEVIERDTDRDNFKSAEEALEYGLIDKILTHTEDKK
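Purified B. subtilis ClpP, 10 microg/mL final in Tris/HCl pH8 with KCl, BSA, glycerol and Tween-20, cleaved an Abz/nitrotyrosine-quenched decapeptide. Fluorescence (ex 320, em 430) was read at 0 and 20 min at room temperature. Delta was normalized to 5.8 microM ADEP and DMSO/no-enzyme controls.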
Integrin act MD: qHTS for Activators of Integrin-Mediated Alleviation for Muscular Dystrophy | alpha7betagal myoblasts, beta-gal FDG fluorescence, 48 h | Potency, µM (titrated, usually from 38.3 µM), most hits filed as activators | hit rate 0.064% among 350,000; further: nearly all actives have a fitted effect of over 60% in size
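alpha7betagal+/- myoblasts (passage 13, 250/well) treated 48 h at 37C with compounds at 1:260 dilution of DMSO stock. Lysed, then beta-galactosidase activity read as FDG fluorescence (ex 480/em 540) after 30 min, with pre-read for autofluorescence.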
IL-2 act: qHTS of IL-2 Activators | activation, % (series mostly up to about 46 µM) | hit rate 0.065% among 360,000 | IL-2 activation reporter assay, cell-based qHTS; stimulated with anti-CD3/CD4/CD28 beads; in transgenic mouse T cells; in the data active means activation above about 50%; inconclusive means mostly about 30% to 49%
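Unstimulated transgenic mouse T cells; 60-min compound exposure; bead-based TCR/CD4/CD28 stimulation; 18 h culture, 37 degrees C; dual fluorescence (EGFP, DsRed) plate cytometry.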
USP2a inh: qHTS Assay for Inhibitors of Ubiquitin-specific Protease USP2a Using CHOP2 as the Reporter. Ubiquitin carboxyl-terminal hydrolase 2 (Homo sapiens), O75604. USP2 core, Ub-CHOP2 coupled fluorogenic reporter, 485/531. Potency, µM (doses to about 38.3 µM), actives largely listed as inhibitors. hit rate 0.01% among 330,000
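USP2 core (10nM final) preincubated 30min RT with compound in 20mM Tris-HCl pH 8.0, 2mM CaCl2, 2mM beta-mercaptoethanol, 0.05% CHAPS; 25nM Ub-CHOP2 plus 25nM reporter substrate added, fluorescence (Ex485/Em531) read after 60min.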
PKM2 activator: qHTS Assay for Activators of Human Muscle isoform 2 Pyruvate Kinase. hit rate 0.34% among 260,000. purified PKM2, Kinase-Glo ATP luminescence, activation; response scale: 0% is enzyme alone, no compound. Potency, µM (highest dose often 57.5 µM), actives largely listed as activators; further: nearly all actives have a fitted effect of over 55% in size
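hPK-M2, >95% pure; 0.1 mM ADP / 0.5 mM PEP final; imidazole pH7.2 buffer w/ 7 mM MgCl2, 50 mM KCl; 1 h RT; Kinase-Glo lum. Intermediate enzyme activity for dual inhibitor/activator qHTS.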
Pin1 inh: qHTS Assay to Find Inhibitors of Pin1 | Peptidyl-prolyl cis-trans isomerase NIMA-interacting 1 (Homo sapiens), Q13526 | Pin1 FP peptide displacement, HiFluor488, 10 min | Potency, µM (series often up to 115 µM), most hits filed as inhibitors | hit rate 0.009% among 390,000 | AID 504891, 2011; active means well fitted inhibition curve with a large enough effect in the polarisation, with a control signal flat, not every such curve was filed as active; inconclusive means small, poorly fitted or top-dose-only effect, or effect the other way, or a change in a side signal; inactive means no such curve, though single readings can be large or run the other way; the % refers to the polarisation
Target sequence (Q13526 whole entry, looked up): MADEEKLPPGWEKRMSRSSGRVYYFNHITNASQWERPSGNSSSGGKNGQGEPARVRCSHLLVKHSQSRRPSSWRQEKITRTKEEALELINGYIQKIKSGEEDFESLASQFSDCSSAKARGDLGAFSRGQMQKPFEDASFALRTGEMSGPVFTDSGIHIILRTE
Each line names hits and unclear results; the compound was inactive in the other large screens. Most compounds without a hit are left out; they make up all but 1.9% or so of the library. Unless noted, the call rests on the fitted dose curve; in most records, active means well fitted curve in the direction sought with a large enough effect; inconclusive means small, poorly fitted or top-dose-only effect, or another doubt; inactive means no such curve, though single readings can be large; an effect the other way counts as inactive or inconclusive.

O=C(COc1ccccc1C(=O)Nc1ccccc1)Nc1cccc(Br)c1	none (no result: Integrin act MD, IL-2 act, USP2a inh, PKM2 activator, Pin1 inh)
N#Cc1c(SCC(=O)O)nc(-c2ccccc2)c2c1CCCC2	none
COc1ccc(C2Nc3ccccc3-c3cc(C)nn32)cc1OC (stereo not given)	ClpP mod 14µM (no result: Integrin act MD, IL-2 act, USP2a inh, PKM2 activator)
CC(C)c1ccc(NC(=O)CN2C(=O)c3ccccc3S2(=O)=O)cc1	Integrin act MD 10µM (no result: ClpP mod, PKM2 activator)
O=S(=O)(NCCNc1nc(-c2ccco2)nc2ccccc12)c1ccccc1	none (no result: ClpP mod, Integrin act MD, IL-2 act, USP2a inh, PKM2 activator)
COc1ccc(/C=C/c2nc(C#N)c(NC3CCCCC3)o2)cc1OC	none (no result: Integrin act MD, IL-2 act, USP2a inh, PKM2 activator)
Cn1cc(-c2cccc(Cl)c2)cc(C#N)c1=O	none (no result: ClpP mod)
COc1ccc(N(Cc2cc(=O)[nH]c3ccccc23)C(=O)CCl)cc1	Pin1 inh inconclusive (no result: ClpP mod)
CCOC(=O)c1cc(C#N)c(N2CCCC2)nc1-c1ccccc1	ClpP mod 28µM
Cn1cnc(S(=O)(=O)NCc2ccccc2)c1	none
COc1ccc2c(c1)c(C(=O)CN(C)C)c(C)n2C	none (no result: Integrin act MD, IL-2 act, USP2a inh, PKM2 activator, Pin1 inh)
O=C1NC(c2ccc3c(c2)OCO3)Nc2ccccc21 (stereo not given)	ClpP mod 32µM
CCCn1nc(Oc2nc(SC)nc(N(C)C)n2)ccc1=O	ClpP mod 25.1µM
CCOC(=O)Cc1c(C)nc2cc(-c3ccc(Cl)cc3)[nH]n2c1=O	ClpP mod 28µM
Cc1nc2c(C(=O)NCCc3ccc(Cl)cc3)cnn2c(C)c1Cc1ccc(F)cc1	ClpP mod 25.1µM (no result: Integrin act MD, IL-2 act, USP2a inh, PKM2 activator)
Cc1cc(C)n(C(=O)c2ccccc2[N+](=O)[O-])n1	ClpP mod 35.5µM
Cc1cc2c(c(=O)n1CCc1ccccc1)C(C(C)C)C(C#N)=C(N)O2 (stereo not given)	none
Cc1cc2[nH]c(=O)c(=O)[nH]c2cc1S(=O)(=O)Nc1cccc(Cl)c1C	PKM2 activator 16µM
O=C1Nc2ccccc2C(=O)N2CCCCC12 (stereo not given)	none
O=C(Nc1ccc2nc(SCC(=O)N3CCCc4ccccc43)sc2c1)c1cccc(Cl)c1	ClpP mod 14µM (no result: Integrin act MD, IL-2 act, USP2a inh, PKM2 activator)
Cc1ccc2nc(-c3ccc(SCC(=O)Nc4ccc5c(c4)OCCO5)nc3)[nH]c2c1	none
c1ccc(CCc2nn3c(Cn4cnc5ccccc54)nnc3s2)cc1	PKM2 activator inconclusive, Pin1 inh inconclusive
C(=C\c1nc2ccccc2nc1/C=C/c1ccc2c(c1)OCO2)/c1ccc2c(c1)OCO2	none (no result: Integrin act MD, IL-2 act, USP2a inh, PKM2 activator, Pin1 inh)
Cc1cc(C)n(C(=O)c2cccc([N+](=O)[O-])c2C)n1	none
CS(=O)(=O)c1ccc(/C=C2\C=Cc3ccccc32)cc1	none (no result: Integrin act MD, IL-2 act, USP2a inh, PKM2 activator, Pin1 inh)
C=CC(=O)N1C/C(=C/c2ccccc2)C(=O)/C(=C\c2ccccc2)C1	ClpP mod 32µM (no result: USP2a inh, PKM2 activator)
COc1ccc(N2CCN(C(=O)Cn3c(-c4cccs4)cc4ccccc43)CC2)cc1	ClpP mod 32µM (no result: Integrin act MD, IL-2 act, USP2a inh, PKM2 activator)
CN(N=O)c1ccc(/C=C/c2ccnc3ccccc23)cc1	none (no result: Integrin act MD, IL-2 act, USP2a inh, PKM2 activator, Pin1 inh)
Cc1ccc(O/C=C2/Nn3c(nnc3-c3cc(-c4ccccc4)n[nH]3)S2)cc1	none (no result: Integrin act MD, IL-2 act, USP2a inh, PKM2 activator)
NC(=O)c1ccc(NC(=O)COC(=O)/C=C/c2cn(-c3ccccc3)nc2-c2cccnc2)cc1	ClpP mod 28.2µM, Pin1 inh inconclusive
CCCNC(=S)N(Cc1ccccc1)Cc1nc2ccccc2c(=O)[nH]1	ClpP mod 28µM
CN1/C(=C\C=C2/C(=O)Oc3ccccc3C2=O)C(C)(C)c2ccccc21	IL-2 act 80, USP2a inh inconclusive, Pin1 inh inconclusive
N#CC(C(=O)NCCc1ccccc1)c1nc2ccccc2nc1N1CCCCC1 (stereo not given)	USP2a inh inconclusive
CC(=O)Nc1cccc(Oc2ncnc3scc(-c4ccc(C)cc4)c23)c1	none
COc1ccc(/C=N/NC(=O)c2ccccc2OC)cc1COc1ccc(C)cc1	ClpP mod 25µM
c1ccc2c(c1)ncn2Cc1nnc2sc(-c3ccc4c(c3)OCO4)nn12	ClpP mod 28µM, PKM2 activator 11µM, Pin1 inh inconclusive
